The record followed here is PubChem BioAssay (EPA / NIEHS).

Conditions in all cases: mRNA level, 48 h; actives raise or lower the signal
Read-out in assay [1]: Cyclin Dependent Kinase Inhibitor 1A (CDKN1A), CDKN1A (gene 1026)
Description: LTEA_HepaRG_CDKN1A: Life Technologies and Expression Analysis (LTEA) Assay for Cyclin Dependent Kinase Inhibitor 1A (CDKN1A) using HepaRG (AID 2283450). The procedure, abridged: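 HepaRG, 48 h dosing, 8-pt half-log series from 100 uM top, 0.5% DMSO vehicle, duplicates. Readout: TaqMan qRT-PCR of CDKN1A transcript, housekeeping-normalized (ACTB, GAPDH, POLR2A). Up/down curve fit relative to DMSO.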

Read-out in assay [2]: Cyclin D1 (CCND1), CCND1 (gene 595)
In words: LTEA_HepaRG_CCND1: Life Technologies and Expression Analysis (LTEA) Assay for Cyclin D1 (CCND1) using HepaRG (AID 2283451).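 For AC50: differentiated human HepaRG liver cells in serum-free induction medium; TaqMan qRT-PCR transcript level normalised to ACTB GAPDH and POLR2A housekeeping genes.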 The procedure, abridged:
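qRT-PCR (Fluidigm 96.96 array) read-out of transcript level, housekeeping-normalized (ACTB/GAPDH/POLR2A). HepaRG cells, 48 h chemical exposure, 8-point half-log series from 100 uM, 0.5% DMSO vehicle; gain or loss relative to DMSO baseline.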

Read-out in assay [3]: catalase (CAT), CAT (gene 847)
In words: LTEA_HepaRG_CAT: Life Technologies and Expression Analysis (LTEA) Assay for catalase (CAT) using HepaRG (AID 2283452). The procedure, abridged:
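Expression of CAT was quantified by TaqMan qRT-PCR with ACTB/GAPDH/POLR2A normalization after 48 h chemical exposure of HepaRG. Eight-point half-log series, top 100 uM, in 0.5% DMSO; gain or loss fitted against vehicle.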

Read-out in assay [4]: flavin-containing dimethylaniline monooxygenases 3 (FMO3), FMO3 (gene 2328)
In words: LTEA_HepaRG_FMO3: Life Technologies and Expression Analysis (LTEA) Assay for flavin-containing dimethylaniline monooxygenases 3 (FMO3) using HepaRG (AID 2283453).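 For AC50: differentiated human HepaRG liver cells in serum-free induction medium.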 The procedure, abridged:
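Eight-point concentration-response in serum-free HepaRG cultures (top 100 uM, 0.5% DMSO, 48 h). Read-out: FMO3 mRNA level normalized to three endogenous control genes, fitted bidirectionally versus vehicle.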

Read-out in assay [5]: Cytochrome P450 (CYP1A1), CYP1A1 (gene 1543)
Description: LTEA_HepaRG_CYP1A1: Life Technologies and Expression Analysis (LTEA) Assay for Cytochrome P450 (CYP1A1) using HepaRG (AID 2283454). The procedure, abridged: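 qRT-PCR read-out: CYP1A1 transcript normalized to three housekeeping genes, fitted bidirectionally against 0.5% DMSO vehicle baseline. Human HepaRG cells, 48 h chemical exposure, 8-point half-log series topping at 100 uM.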

Read-out in assay [6]: CFLAR gene, CFLAR (gene 8837)
Description: LTEA_HepaRG_CFLAR: Life Technologies and Expression Analysis (LTEA) Assay for CFLAR gene using HepaRG (AID 2283455). The procedure, abridged:
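Transcript level by qRT-PCR (normalized to ACTB, GAPDH and POLR2A) after 48 h chemical exposure of HepaRG cells, top concentration 100 uM with half-log steps, 0.5% DMSO vehicle, duplicates; fitted bidirectionally against DMSO baseline.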

Read-out in assay [7]: Forkhead box O1 (FOXO1), FOXO1 (gene 2308)
In words: LTEA_HepaRG_FOXO1: Life Technologies and Expression Analysis (LTEA) Assay for Forkhead box O1 (FOXO1) using HepaRG (AID 2283456). The procedure, abridged: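 FOXO1 transcript quantified by qRT-PCR after 48 h chemical exposure (top 100 uM, half-log steps, 0.5% DMSO) of HepaRG cells, housekeeping-normalized (ACTB/GAPDH/POLR2A). Changes fitted in both directions relative to vehicle.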

Read-out in assay [8]: growth arrest and DNA damage 45 (GADD45A), GADD45A (gene 1647)
Description: LTEA_HepaRG_GADD45A: Life Technologies and Expression Analysis (LTEA) Assay for growth arrest and DNA damage 45 (GADD45A) using HepaRG (AID 2283458). The procedure, abridged:
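HepaRG, 48 h exposure, 8 conc. (top 100 uM, half-log steps), 0.5% DMSO vehicle, duplicates. Read-out: qRT-PCR mRNA level, housekeeping-normalized (ACTB/GAPDH/POLR2A). Curves fit bidirectionally vs DMSO baseline.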

Read-out in assay [9]: Forkhead box O3 (FOXO3), FOXO3 (gene 2309)
Description: LTEA_HepaRG_FOXO3: Life Technologies and Expression Analysis (LTEA) Assay for Forkhead box O3 (FOXO3) using HepaRG (AID 2283459). The procedure, abridged:
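FOXO3 transcript measured by qRT-PCR (normalized to ACTB, GAPDH, POLR2A) after 48 h exposure of HepaRG cells in serum-free induction medium. Duplicates, eight half-log concentrations up to 100 uM, 0.5% DMSO; gain or loss fitted against DMSO.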

Read-out in assay [10]: ABC Transporter (ABCB1), ABCB1 (gene 5243)
Description: LTEA_HepaRG_ABCB1: Life Technologies and Expression Analysis (LTEA) Assay for ABC Transporter (ABCB1) using HepaRG (AID 2283460). The procedure, abridged: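 ABCB1 transcript level measured by TaqMan qRT-PCR against three housekeeping genes after 48 h chemical exposure of differentiated HepaRG cells. Top concentration 100 uM, half-log steps, eight points, 0.5% DMSO vehicle; bidirectional fit relative to DMSO.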

Read-out in assay [11]: growth arrest and DNA damage 45 (GADD45B), GADD45B (gene 4616)
Description: LTEA_HepaRG_GADD45B: Life Technologies and Expression Analysis (LTEA) Assay for growth arrest and DNA damage 45 (GADD45B) using HepaRG (AID 2283461). The procedure, abridged: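 qRT-PCR read-out (Fluidigm TaqMan, housekeeping-normalized) of mRNA change in human HepaRG cells after 48 h chemical exposure; 8-point curve, top 100 uM, half-log steps, 0.5% DMSO vehicle; gain or loss fitted relative to DMSO baseline.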

Read-out in assay [12]: ABC Transporter (ABCC3), ABCC3 (gene 8714)
In words: LTEA_HepaRG_ABCC3: Life Technologies and Expression Analysis (LTEA) Assay for ABC Transporter (ABCC3) using HepaRG (AID 2283462). The procedure, abridged: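 qRT-PCR read-out of ABCC3 transcript, normalized to three housekeeping genes (ACTB, GAPDH, POLR2A), after 48 h chemical exposure of human HepaRG cells. Eight half-log concentrations, highest 100 uM, in 0.5% DMSO; gain or loss fitted relative to DMSO baseline.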

Read-out in assay [13]: ABC Transporter (ABCB11), ABCB11 (gene 8647)
Description: LTEA_HepaRG_ABCB11: Life Technologies and Expression Analysis (LTEA) Assay for ABC Transporter (ABCB11) using HepaRG (AID 2283463). The procedure, abridged:
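ABCB11 transcript levels quantified by TaqMan qRT-PCR against three housekeeping genes after 48 h chemical exposure of HepaRG cultures. Concentrations up to 100 uM in half-log steps, 0.5% DMSO vehicle; both induction and suppression scored.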

Read-out in assay [14]: ABC Transporter (ABCC2), ABCC2 (gene 1244)
In words: LTEA_HepaRG_ABCC2: Life Technologies and Expression Analysis (LTEA) Assay for ABC Transporter (ABCC2) using HepaRG (AID 2283464). The procedure, abridged: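 qRT-PCR (TaqMan, Fluidigm array) read-out of ABCC2 mRNA, normalized to three housekeeping genes. Differentiated HepaRG cells were treated 48 h in serum-free induction medium with 8-point half-log series from 100 uM in 0.5% DMSO; curves fitted bidirectionally relative to DMSO.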

Read-out in assay [15]: Broad substrate specificity ATP-binding cassette transporter ABCG2 (Homo sapiens) (UniProt Q9UNQ0)
Description: LTEA_HepaRG_ABCG2: Life Technologies and Expression Analysis (LTEA) Assay for ABC Transporter (ABCG2) using HepaRG (AID 2283465). The procedure, abridged:
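ABCG2 transcript was quantified by TaqMan qRT-PCR against three housekeeping genes in HepaRG cells. Cells were treated in duplicate for 48 h across an 8-point half-log series up to 100 uM, with 0.5% DMSO vehicle. Gain or loss versus DMSO was fit.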

Read-out in assay [16]: ATP-citrate lyase (ACLY), ACLY (gene 47)
In words: LTEA_HepaRG_ACLY: Life Technologies and Expression Analysis (LTEA) Assay for ATP-citrate lyase (ACLY) using HepaRG (AID 2283466). The procedure, abridged:
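ACLY mRNA quantified by qRT-PCR on Fluidigm arrays against three housekeeping genes, after 48 h chemical treatment of HepaRG cells (top concentration 100 uM, half-log steps, 0.5% DMSO vehicle). Up- or down-regulation fitted relative to DMSO.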

Read-out in assay [17]: Alkaline Phosphatase, Placental (ALPP) gene, ALPP (gene 250)
In words: LTEA_HepaRG_ALPP: Life Technologies and Expression Analysis (LTEA) Assay for Alkaline Phosphatase, Placental (ALPP) gene using HepaRG (AID 2283468).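 For AC50: differentiated human HepaRG liver cells in serum-free induction medium.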 The procedure, abridged: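 qRT-PCR readout of ALPP mRNA (Fluidigm TaqMan), normalized to ACTB/GAPDH/POLR2A, after 48 h chemical exposure of HepaRG cells; 8-point half-log series, top 100 uM, 0.5% DMSO vehicle. Bidirectional curve fit versus DMSO baseline.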

Read-out in assay [18]: Bcl-2 (BAD) gene, BAD (gene 572)
In words: LTEA_HepaRG_BAD: Life Technologies and Expression Analysis (LTEA) Assay for Bcl-2 (BAD) gene using HepaRG (AID 2283469). The procedure, abridged:
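Read-out: qRT-PCR of BAD mRNA, normalized to three housekeeping genes. Human HepaRG cultures got 48 h chemical exposure in 0.5% DMSO, duplicate eight-point half-log series topping at 100 uM. Gain or loss of signal fitted versus DMSO vehicle.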

Read-out in assay [19]: Peroxisomal acyl-coenzyme A oxidase 1 (ACOX1) gene, ACOX1 (gene 51)
Description: LTEA_HepaRG_ACOX1: Life Technologies and Expression Analysis (LTEA) Assay for Peroxisomal acyl-coenzyme A oxidase 1 (ACOX1) gene using HepaRG (AID 2283467). The procedure, abridged:
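ACOX1 transcript levels were quantified by TaqMan qRT-PCR against three housekeeping genes after 48 h chemical exposure of differentiated human HepaRG cells. Exposure used eight half-log steps topping at 100 uM, 0.5% DMSO vehicle, in duplicate. Bidirectional curve fits were made relative to DMSO.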

The source made the active and inactive calls. Rule for the calls: active = hit-call score of the fitted dose curve at least 0.9, where 1 is the maximum; inactive = score below 0.9.

Chain of Broad substrate specificity ATP-binding cassette transporter ABCG2 (Homo sapiens) (Q9UNQ0 whole entry, looked up): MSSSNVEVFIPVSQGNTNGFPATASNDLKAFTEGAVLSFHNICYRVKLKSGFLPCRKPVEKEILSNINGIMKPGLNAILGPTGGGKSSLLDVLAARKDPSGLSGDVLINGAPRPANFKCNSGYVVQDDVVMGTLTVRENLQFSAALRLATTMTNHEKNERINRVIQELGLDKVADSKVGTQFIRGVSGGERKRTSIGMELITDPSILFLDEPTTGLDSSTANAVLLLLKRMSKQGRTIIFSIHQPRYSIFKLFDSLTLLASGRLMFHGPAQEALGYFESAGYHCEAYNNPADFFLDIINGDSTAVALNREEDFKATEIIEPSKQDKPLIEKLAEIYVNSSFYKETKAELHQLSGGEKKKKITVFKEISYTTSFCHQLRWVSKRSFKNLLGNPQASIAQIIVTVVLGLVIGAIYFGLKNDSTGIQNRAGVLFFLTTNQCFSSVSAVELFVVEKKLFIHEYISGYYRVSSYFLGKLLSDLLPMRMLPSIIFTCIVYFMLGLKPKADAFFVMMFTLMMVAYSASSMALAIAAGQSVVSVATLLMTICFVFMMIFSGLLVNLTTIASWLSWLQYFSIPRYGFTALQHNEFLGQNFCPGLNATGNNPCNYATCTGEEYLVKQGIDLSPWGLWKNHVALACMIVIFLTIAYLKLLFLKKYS

Regarding `O=C(OCCCCCCOC(=O)c1ccccc1)c1ccccc1`, the call in assay [1], in assay [2], in assay [3], in assay [4], in assay [5] and in [6] was inactive. The compound was called inactive in assay [7], in [8], in assay [9], in assay [10], in assay [11] and in assay [12]. The compound was called inactive in assay [13], in assay [14], in assay [15], in [16], in assay [17] and in [18].
Regarding `CC1=CC(=O)/C(=C(/C)O)C(=O)O1`, the call in [1], in assay [2], in assay [3], in [4], in [5] and in assay [6] was inactive. For the same compound, the outcome in [7], in assay [8], in assay [9], in [10], in [11] and in assay [12] was inactive. Further, the result in assay [13], in assay [14], in [15], in [16], in [17] and in assay [18] was inactive.
With `O=C(O)c1ccccc1C(=O)OCc1ccccc1`, the compound was called inactive in assay [1], in [2], in assay [3], in [4], in assay [6] and in assay [7]. The compound was called inactive in [8], in assay [9], in [10], in assay [12], in assay [13] and in [14]. Moreover, the call in assay [15], in assay [16], in [19], in assay [17] and in [18] was inactive. Moreover, in assay [5], the AC50 (in general, the concentration giving half of the maximal activity seen) is 21.4 µM (active).
Take `CC(C)(c1cc(Br)c(O)c(Br)c1)c1cc(Br)c(O)c(Br)c1`: the AC50 in assay [1] was 92.3 µM (active); in assay [2] it was 47.8 µM (active); in assay [6], 71.8 µM (active); in [9], 89.2 µM (active); in [11], 74.5 µM (active); in [13], 9.94 µM (active). Moreover, the call in assay [3], in [4], in assay [5], in assay [7], in [8] and in assay [10] was inactive. For the same compound, the result in assay [12], in assay [14], in assay [15], in assay [16], in assay [17] and in [18] was inactive.
In the case of `CCCCCCCCCCCO`, the compound was classed as inactive in [1], in assay [2], in assay [3], in [4], in assay [5] and in assay [6]. In addition, the result in [7], in assay [8], in [9], in assay [10], in [11] and in assay [13] was inactive. For the same compound, the compound was called inactive in [14], in assay [15], in [16], in [17] and in assay [18].
Turning to `c1ccc(C[n+]2cccc3ccccc32)cc1`, the concentration at half-maximal activity (AC50) in assay [1] was 50 µM (active); in assay [3], 31.1 µM (active); in [4], 32.6 µM (active); in assay [5] it was 36.8 µM (active); in [7] it was 76.1 µM (active); in assay [8], 63.7 µM (active). Besides, the half-maximal activity concentration (AC50) was 23.2 µM (active) in assay [12]; 31.3 µM (active) in [13]; 3.93 µM (active) in assay [15]; 22.8 µM (active) in [19]; 13 µM (active) in assay [17]. In addition, the call in [2], in assay [6], in [10], in assay [11], in [14] and in assay [16] was inactive. In addition, the outcome in assay [18] was inactive.
